Hit rate of the full screen: of about 320,000 compounds, about 2,100 (0.66%) were called active. Roughly 53% stayed inconclusive and do not appear here. Calls come from the whole dose curve; as a rule, active = well fitted inhibition curve with a large enough effect in the signal ratio, with a control signal flat (not every such curve was filed as active); inconclusive = small, poorly fitted or top-dose-only effect, or effect the other way, or a change in a side signal; inactive = flat fitted curve, though single readings scatter; the % refers to the signal ratio. What follows is part of a selection rich in actives, with near analogues and random picks from the rest.
Experiment: qHTS Assay for Lipid Storage Modulators in Drosophila S3 Cells;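 for cell number change: cells counted by Cell Tracker Red CMTPX staining in the red channel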; for lipid storage change, negative = inhibition: % is set by controls: 0 for no effect and ±100 for the full control effect
Settings: BODIPY lipid droplet fluorescence, 18-24 h, cells fed with added oleic acid; cell number change: measured here: cell count max response; series mostly up to 46.1 µM; lipid storage change, negative = inhibition: at the top concentration
In short: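 Drosophila S3 cells got compounds at several concentrations plus oleic acid (400 uM solution). Laser-scanning cytometry with 488 nm excitation read lipid droplets at 500-530 nm and cells at 575-640 nm. Percent activity was relative to 20 uM Triacsin C.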
Potency is the fitted concentration of half-maximal effect.

Q: Which “lipid storage change, negative = inhibition” value does the source give for `Nn1cc(-c2ccccc2)nc1SCC(=O)NCCN1C(=O)CSC1=O` here?
A: 3.23% (inactive)

Q: What about the cell number change of the same compound?
A: -20.3%

Q: For `CCOC(=O)c1cccc(NS(=O)(=O)Cc2ccccc2)c1`, which “lipid storage change, negative = inhibition” value is on record?
A: -7.72% (inactive)

Q: What about the cell number change of the same compound?
A: -5.1%

Q: What does the source list for `CCc1ccc(N(CC(=O)NC(C)(C)C)C(=O)CCC(=O)Nc2ccccn2)cc1`?
A: lipid storage change, negative = inhibition: -5.7% (inactive); cell number change: 19.3%

Q: Which “lipid storage change, negative = inhibition” value does the source give for `CC12C(=O)N(NC(=O)c3ccncc3)C(=O)C1C1C=CC2C1` (stereo not drawn) here?
A: 9.21% (inactive)

Q: And the cell number change?
A: 6.42%

Q: With `O=C(NC1CCCC1)C(c1ccc(Cl)cc1)N(C(=O)c1csnn1)C1CC1` (stereo not drawn) as the compound, how does the “lipid storage change, negative = inhibition” value read?
A: -21.7% (inactive)

Q: And the cell number change?
A: 12.1%

Q: Which Potency does the source give for `Cc1ccc(S(=O)(=O)CCC(=O)Nc2nc(-c3cccnc3)cs2)cc1` here?
A: 13 µM (active)

Q: What about the cell number change of the same compound?
A: -24.9%

Q: Which results are given for `CC(=O)OCn1nnc2ccccc2c1=O`?
A: lipid storage change, negative = inhibition: 3.6% (inactive); cell number change: 12.3%

Q: Which results are given for `C/C(CC(=O)NC12CC3CC(CC(C3)C1)C2)=N\NC(=O)c1cnccn1`?
A: outcome: inactive; cell number change: 1.39%

Q: Which results are given for `CCc1ccc(NC(=O)CN2C(=O)CC(C)S(=O)(=O)c3ccccc32)cc1` (stereo not drawn)?
A: Potency: 20.6 µM (active); cell number change: 4.2%

Q: For `Cn1c2c(c(=O)n(C)c1=O)C(NC(=O)c1ccco1)(C(F)(F)F)C(=O)N2` (stereo not drawn), which “outcome” value is on record?
A: inactive

Q: What about the cell number change of the same compound?
A: 6.96%

Q: Which results are given for `Cc1cc[n+](-c2nc3ccccc3nc2[N-]S(=O)(=O)c2cccs2)cc1C`?
A: outcome: inactive; cell number change: -0.563%

Q: Which “outcome” value does the source give for `CCOc1ccc(CCNC(=O)c2nnn(CC(=O)Nc3c(C)cc(C)cc3C)c2N)cc1OCC` here?
A: inactive

Q: What about the cell number change of the same compound?
A: 23.4%

Q: For `O=C1Nc2ccc(Br)cc2C1(O)Cc1ccncc1` (stereo not drawn), which “lipid storage change, negative = inhibition” value is on record?
A: 14.5% (inactive)

Q: What about the cell number change of the same compound?
A: 16.8%

Q: For `Cc1ccc(C)c(NC(=O)COc2coc(CN3CCc4ccccc4C3)cc2=O)c1`, which Potency is on record?
A: 6.51 µM (active)

Q: And the cell number change?
A: -25.7%

Q: For `O=C(Nc1nc(-c2cccs2)c(C(=O)C(F)(F)F)s1)c1ccccc1`, which “lipid storage change, negative = inhibition” value is on record?
A: -1.08% (inactive)

Q: For `Cc1cc(C)n2nc(C(=O)NNC(=O)c3ccc(Cl)cc3)nc2n1`, which Potency is on record?
A: 18.4 µM (active)

Q: What about the cell number change of the same compound?
A: -28%

Q: For `CCCC(=O)NCCSC`, which “lipid storage change, negative = inhibition” value is on record?
A: 5.9% (inactive)

Q: And the cell number change?
A: -17.4%

Q: Which Potency does the source give for `CCC(C)[C@H](NC(=O)NCc1ccccc1Cl)C(=O)O` (stereo partly drawn) here?
A: 29.1 µM (active)

Q: What about the cell number change of the same compound?
A: -0.143%

Q: For `CC(=O)c1cccc(NC(=O)NC2CCCCCCC2)c1`, which “outcome” value is on record?
A: inactive

Q: Which “outcome” value does the source give for `CCOC(=O)c1cc(CC)sc1NC(=O)CN1CCN(C(=O)C2CCCO2)CC1` (stereo not drawn) here?
A: inactive

Q: What about the cell number change of the same compound?
A: -6.11%

Q: Which “lipid storage change, negative = inhibition” value does the source give for `CC(C)c1cccc(C2=CC(=O)C[C@H](c3ccc(F)cc3)C2)c1` here?
A: 9.98% (inactive)

Q: And the cell number change?
A: -1.84%

Q: Which “lipid storage change, negative = inhibition” value does the source give for `COc1ccccc1NC(=O)C1CCCN(S(=O)(=O)c2cnc[nH]2)C1` (stereo not drawn) here?
A: 7.37% (inactive)

Q: What about the cell number change of the same compound?
A: 1.66%

Q: With `C/C(=N/Nc1ncc(C(F)(F)F)cc1Cl)c1ccncc1` as the compound, how does the “lipid storage change, negative = inhibition” value read?
A: -0.464% (inactive)

Q: What about the cell number change of the same compound?
A: -2.18%

Q: For `Cc1ccc(NC(NC(=O)c2cccs2)C(Cl)(Cl)Cl)cc1C` (stereo not drawn), which “lipid storage change, negative = inhibition” value is on record?
A: -13% (inactive)

Q: What about the cell number change of the same compound?
A: 4.44%

Q: Which results are given for `COc1ccc(Cc2noc(CN3CCCN(Cc4ccc(F)cc4)CC3)n2)cc1OC`?
A: lipid storage change, negative = inhibition: 1.97% (inactive); cell number change: -12.5%

Q: Which results are given for `Cc1cccc2c(C(=O)O)c3c(nc12)CCCCC3`?
A: Potency: 18.4 µM (active); cell number change: -17%

Q: For `O=C(NNC(=O)c1ccc(Br)s1)NC1CCCCC1`, which “lipid storage change, negative = inhibition” value is on record?
A: 2.2% (inactive)

Q: What about the cell number change of the same compound?
A: 8.62%

Q: With `O=C(Nc1ccc(C2CCCCC2)cc1)C1CCN(c2ncccn2)CC1` as the compound, how does the “lipid storage change, negative = inhibition” value read?
A: 9.94% (inactive)

Q: And the cell number change?
A: -8.69%

Q: For `O=C(NCC(=O)N1CCN(c2ccccc2)CC1)c1ccco1`, which “lipid storage change, negative = inhibition” value is on record?
A: 11.3% (inactive)

Q: What about the cell number change of the same compound?
A: 1.29%

Q: What does the source list for `CC(=O)c1ccc(S(=O)(=O)NC2CCSc3ccccc32)cc1` (stereo not drawn)?
A: outcome: inactive; cell number change: 11.1%

Q: Which “lipid storage change, negative = inhibition” value does the source give for `COc1ccccc1C(=O)Nc1cccc(N(C)S(C)(=O)=O)c1` here?
A: 8.7% (inactive)

Q: What about the cell number change of the same compound?
A: -2.55%

Q: Which “outcome” value does the source give for `CCN(CCNC(=O)C1CCN(S(=O)(=O)c2c(C)noc2C)CC1)c1ccccc1` here?
A: inactive

Q: And the cell number change?
A: 0.289%

Q: For `CCOC(=O)C1=C(C)Nc2ccccc2N=C1NC(=O)/C=C/c1ccc(OC)cc1OC`, which “lipid storage change, negative = inhibition” value is on record?
A: 10.8% (inactive)

Q: And the cell number change?
A: 0.577%

Q: Which cell number change does the source give for `Cn1c(=O)oc2cc(S(=O)(=O)Nc3ccccc3)ccc21` here?
A: -3.03%

Q: What about the lipid storage change, negative = inhibition of the same compound?
A: -3.68% [at 9.22 µM] (inactive)

Q: With `NC(=O)c1ccc(NC(=O)COC(=O)/C=C/c2ccc3c(c2)OCO3)cc1` as the compound, how does the “lipid storage change, negative = inhibition” value read?
A: -1.6% (inactive)

Q: And the cell number change?
A: 9.72%

Q: What does the source list for `Nc1nc(SCc2ccccc2Cl)nc2nc3c(cc12)CCCC3`?
A: lipid storage change, negative = inhibition: -0.358% (inactive); cell number change: -12.1%

Q: Which Potency does the source give for `CSc1nc(-c2ccc(Cl)cc2Cl)[nH]c(=O)c1C#N` here?
A: 32.6 µM (active)

Q: And the cell number change?
A: -67%

Q: With `CC(C)(C)CC(=O)Nc1nn[nH]n1` as the compound, how does the “lipid storage change, negative = inhibition” value read?
A: 2.6% (inactive)

Q: And the cell number change?
A: -2.51%

Q: Which results are given for `Cc1nc(C)n(C(C)CC(=O)O)n1` (stereo not drawn)?
A: outcome: inactive; cell number change: -20%

Q: Which results are given for `CCc1ccc(NS(=O)(=O)c2ccc(OC)c3ncccc23)cc1`?
A: lipid storage change, negative = inhibition: 4.19% (inactive); cell number change: 5.2%

Q: Which results are given for `O=C(NC1CCN(S(=O)(=O)c2ccc(F)cc2)CC1)C1CCCCC1`?
A: Potency: 5.17 µM (active); cell number change: -18.1%

Q: What does the source list for `COc1ccc(/C=C/C(=O)O)cc1S(=O)(=O)NC1CCS(=O)(=O)C1` (stereo not drawn)?
A: lipid storage change, negative = inhibition: 29% (inactive); cell number change: 23.6%

Q: Which “lipid storage change, negative = inhibition” value does the source give for `O=C(Nc1nccs1)c1ccc(-c2ccc(F)cc2)o1` here?
A: 2.16% (inactive)

Q: What about the cell number change of the same compound?
A: 0.674%

Q: What does the source list for `COCC(C)NC(=O)CCc1nnc(C2(c3ccc(Cl)cc3)CCC2)o1` (stereo not drawn)?
A: lipid storage change, negative = inhibition: -11.8% (inactive); cell number change: 7.22%

Q: For `COc1ccc(C2N=C(c3ccccc3)NC(c3ccccc3)=N2)cc1`, which “lipid storage change, negative = inhibition” value is on record?
A: 3.53% (inactive)

Q: What about the cell number change of the same compound?
A: 1.5%

Reference: PubChem BioAssay AID2685 (National Center for Advancing Translational Sciences (NCATS), 2010)
